Laboratory results as given in PubChem BioAssay (Tox21).
Where “and” joins values, the source holds several entries; their conditions need not be identical. Equal entries are not always repeated. Results filed as inconclusive are left out. The source holds several records for some structures; these can differ, active in one and inactive in another. Calls of active or inactive are those of the source. Unless noted, the call rests on the fitted dose curve; in most records, active means well fitted curve in the direction sought with a large enough effect in the repeat runs; inconclusive means weak or mixed curves; inactive means no such curve, though single readings can be large; an effect the other way counts as inactive or inconclusive.

How the values were obtained:
[1] = qHTS assay for small molecule agonists of the p53 signaling pathway (AID 651631; calls by dose curve; further: nearly all actives have a fitted effect of over 15% in size); conditions: HCT-116 p53RE-bla reporter, beta-lactamase FRET ratio, 16 h; series mostly up to 73.3 µM
Method in brief: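 Agonist mode screen using a stably integrated beta-lactamase gene under p53 response elements in HCT-116 cells. Compound exposure lasts 16 h at 37 °C; fluorescence intensity is measured following 2 h FRET substrate loading.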

[2] = qHTS assay for small molecules that induce genotoxicity in human embryonic kidney cells expressing luciferase-tagged ATAD5 (AID 651632); conditions: HEK293T ATAD5-luciferase induction, 16 h; series mostly up to 83.3 µM; further: nearly all actives have a fitted effect of over 15% in size
Method in brief: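 Genotoxicity read-out via ATAD5-luciferase: HEK293T cells, 16 hr compound incubation at 37C, Amplite detection.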

[3] = qHTS assay for small molecules that induce genotoxicity in human embryonic kidney cells expressing luciferase-tagged ATAD5 - cell viability (AID 651634; calls by dose curve; further: nearly all actives have a fitted effect of over 25% in size); conditions: HEK293T ATAD5-luc cells viability, CellTiter-Fluor, 15.5 h; series mostly up to 83.3 µM
Method in brief: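 Live-cell protease activity (CellTiter-Fluor, fluorescence) indicates viability. HEK293T cells with luciferase-tagged ATAD5; 15.5 hr compound treatment at 37C.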

[4] = qHTS assay for small molecule disruptors of the mitochondrial membrane potential - cell viability (AID 720634; calls by dose curve;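 further: human HepG2 liver cancer cells; nearly all actives have a fitted effect of over 20% in size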); conditions: HepG2 viability, ATP luminescence (CellTiter-Glo), 1 h; series mostly up to 83.2 µM
Method in brief: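 Human hepatoma HepG2 cells were treated for 1 hr with test chemicals, then given m-MPI dye and CellTiter-Glo. Cell viability reflects luminescence proportional to cellular ATP.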

[5] = qHTS assay to test for compound auto fluorescence at 590 nm (red) in HepG2 cells (AID 720674); conditions: HepG2 autofluorescence, red 540/590 nm, 1 h; series mostly up to 91.3 µM
Method in brief: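 Fluorescence at 590 nm emission following 540 nm excitation was recorded from HepG2 wells one hour after compound transfer, with DMSO-only wells as vehicle and Rose Bengal sodium equivalency as the scale.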

[6] = qHTS assay to test for compound auto fluorescence at 535 nm (green) in HepG2 cells (AID 720675); conditions: green autofluorescence 485/535 nm, 1 h; series mostly up to 91.3 µM
[7] = qHTS assay to test for compound auto fluorescence at 590 nm (red) in HEK293 cells (AID 720679); conditions: red autofluorescence 540/590 nm; series mostly up to 91.3 µM
Method in brief: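 HEK293 cells (2,000/well, 10% dialyzed FBS) attached 4-5 hr, then dosed with compound or DMSO and incubated overnight at 37C, 5% CO2. Red fluorescence read at 540/590 nm, Rose Bengal sodium as reference fluorophore.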

[8] = qHTS assay for small molecule agonists of the p53 signaling pathway - cell viability (AID 651633; calls by dose curve; further: nearly all actives have a fitted effect of over 30% in size; further: potency means the concentration at half of the fitted maximal effect); conditions: p53RE-bla HCT-116 viability, ATP luminescence, 16 h; series mostly up to 83.3 µM
Method in brief: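 p53RE-bla cells were treated with compound for 16 hours at 37 C. Cytotoxicity was then measured as CellTiter-Glo luminescence after 30 min at room temperature.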

[9] = qHTS assay to test for compound auto fluorescence at 460 nm (blue) in HEK293 cells (AID 720678); conditions: blue autofluorescence 405/460 nm; series mostly up to 91.3 µM
Method in brief: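 HEK293 cells (2,000/well, medium with 10% dialyzed FBS) attached 4-5 hr, then exposed to compound overnight at 37C, 5% CO2. Blue fluorescence read at 405/460 nm, with triamterene as reference fluorophore.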

[10] = qHTS assay for small molecule disruptors of the mitochondrial membrane potential (AID 720635); conditions: HepG2 mitochondrial membrane potential, Mito-MPS dye ratio; series mostly up to 83.2 µM; further: potency means the concentration at half of the fitted maximal effect
Method in brief: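 HepG2 cells exposed to compound 1 hr at 37C, then Mito-MPS dye 30 min. Ratio read of aggregate (540/590 nm) versus monomer (490/535 nm) fluorescence.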
On the % scale 0 is the no-effect control and ±100 the full control effect.

CC(C)(C)NC[C@H](O)c1ccc(O)cc1Cl
inactive: Potency [1] | outcome [2] | Potency [3] | Potency [4] | outcome [5] | outcome [6] | outcome [7]

O=C(Cl)C(Cl)(Cl)Cl
inactive: Potency [1] | Potency [8] | Potency [3] | Potency [4] | outcome [5] | outcome [6] | outcome [9] | outcome [7]

O=C/C=C/c1ccco1
inactive: Potency [1] | Potency [8] | Potency [3] | Potency [4] | Potency [10] | outcome [5] | outcome [6] | outcome [9] | outcome [7]

CC#Cc1cc(C)nc(Nc2ccccc2)n1
active: Potency [10] 27.3 µM
inactive: Potency [1] | Potency [8] | Potency [3] | Potency [4] | outcome [5] | outcome [6] | outcome [9] | outcome [7]

CC(=O)CN(CC(C)=O)N=O
inactive: Potency [1] | outcome [2] | Potency [3] | Potency [4] | outcome [5] | outcome [6] | outcome [9] | outcome [7]

Cl/C=C/CCl
inactive: Potency [1] | outcome [2] | Potency [3] | Potency [4] | Potency [10] | outcome [5] | outcome [6] | outcome [9] | outcome [7]

COc1ccc(CN2CCNCC2)c(OC)c1OC
inactive: Potency [1] | outcome [2] | Potency [3] | Potency [4] | fluorescence, relative to Rose Bengal [5] -0.414% [at 18.6 µM] | fluorescence, % of fluorescein control [6] 0.0608% [at 18.6 µM] | fluorescence, % of triamterene [9] -0.103% [at 18.6 µM] | fluorescence, % of fluorescent control [7] 0.0575% [at 18.6 µM]

C#CCOC(=O)/C=C(C)/C=C/CC(C)CCCC(C)C (configuration not stated)
inactive: Potency [1] | outcome [2] | Potency [3] | Potency [4] | outcome [5] | outcome [6] | outcome [9] | outcome [7]

BrCc1ccc(Br)cc1
inactive: Potency [1] | Potency [8] | Potency [3] | Potency [4] | Potency [10] | outcome [5] | outcome [6] | outcome [9] | outcome [7]

CC(C)(C)c1cc(O)ccc1O
inactive and 29.8 µM (active): Potency [8]
inactive: Potency [1] | Potency [3] | Potency [4] | outcome [5] | outcome [6] | outcome [9] | outcome [7]
inactive and 22.1 µM (active): Potency [10]

O=C(Cl)C(Cl)Cl
inactive: Potency [1] | Potency [8] | Potency [3] | Potency [4] | outcome [5] | outcome [6] | outcome [9] | outcome [7]
